# According to PubChem BioAssay AID2546 (National Center for Advancing Translational Sciences (NCATS), 2010):
# Values joined by “and” are separate entries in the source; they are usually repeats but may differ in a detail not shown here. Equal entries are not always repeated. Hit rate of the full screen: of about 310,000 compounds, about 11,000 (3.5%) were called active. About 8% were inconclusive and are not listed. Shown is part of a subset that was picked to be rich in actives. Values without a mark were called inactive. Calls come from the whole dose curve; as a rule, active = well fitted inhibition curve with a large enough effect; inconclusive = small, poorly fitted or top-dose-only effect, or effect the other way; inactive = flat fitted curve, though single readings scatter.
# Assay: VP16 counterscreen qHTS for inhibitors of ROR gamma transcriptional activity;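 note: Gal4-VP16 expression switched on by copper sulfate through the metallothionein promoter; nearly all actives have a fitted effect of over 50% in size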
# Details: Drosophila S2 Gal4-VP16 UAS-luciferase, luminescence, 20 h; series mostly up to 53.6 µM; activity, negative = inhibition: at the top concentration
# % is set by controls: 0 for no effect and ±100 for the full control effect; potency is the fitted concentration of half-maximal effect.
SMILES,"activity, negative = inhibition [%]",Potency
CCC(C)c1ccccc1NC(=O)CN(C)CC(=O)Nc1ccccc1SC (centres undefined),-15.4,
CCOC(=O)c1ccc(NC(=O)Cn2nnc(-c3ccc(C)cc3)n2)cc1,3.09,
COCCNc1ccc(-c2n[nH]c(=O)c3ccccc23)cc1[N+](=O)[O-],-1.01,
Fc1cc(F)c2nc(N3CCOCC3)sc2c1,-0.814,
Nc1nc(Nc2ccccc2F)nc(NC2CCCCC2)c1[N+](=O)[O-],-20.7,
COc1ccc(NC2CCCN(C(=O)c3ccncc3)C2)cc1 (centres undefined),1.45,
Cc1cc(Cl)c2oc(C(=O)N(C)C(C)c3ccccn3)c(C)c2c1 (centres undefined),27.8,
COc1ccccc1NC(=O)c1ccc(N2CC3CC(C2)c2cccc(=O)n2C3)c(NC(=O)c2cccnc2)c1 (centres undefined),-1.12,
CC(Oc1ccc(Cl)cc1Cl)C(=O)/C=C/N(C)C (centres undefined),-0.64,
O=C(Oc1cccc(C(=S)N2CCOCC2)c1)c1cccc(Cl)c1,-22.8,
O=C(O)C[C@@H]1NC(=O)[C@H](Cc2ccccc2)NC1=O,-0.0827,
CN(Cc1cccnc1)C(=O)c1cc(COc2ccc3ncccc3c2)on1,,2.82 µM (active)
CCc1ccc(NC(=O)N2CCN(c3ccccc3)CC2)cc1,24.1,
Cc1n[nH]c(=O)n1-c1ccc(C(C)C)cc1,6.72,
CC(=O)c1ccc(NC(=O)CCNS(=O)(=O)c2cc(Br)cnc2N)cc1,-9.98,
CC(=O)N(C)c1ccc(NC(=O)Nc2cccc3ccccc23)cc1,-1.22,
CN(CCNC(=O)c1cc2c(-c3ccccc3F)nn(C)c2s1)C1CCCCC1,1.6,
CC(=O)Nc1cccc(OCC(=O)/C=C2\N(C)c3ccccc3C2(C)C)c1,,3.16 µM (active)
Cc1ccc(C)c(N2CCN(C(=O)CCCCCn3c(=S)[nH]c4ccc(N5CCOCC5)cc4c3=O)CC2)c1,,5.62 µM (active)
O=C(CN1C(=O)S/C(=C\c2ccccc2Cl)C1=O)NC1C=CS(=O)(=O)C1 (centres undefined),-15.6,
O=C(NCCN1CCCC(O)C1)c1cc(COc2c(F)cccc2F)on1 (centres undefined),1.48,
CC(=O)c1ccc(N2CCN(C(=O)CCNC(=O)Cn3ccc4ccccc4c3=O)CC2)cc1,2.36,
CCOc1ccc(N(C)Cc2cc(=O)oc3ccc(OC)cc23)cc1,-9.57,
COc1cc(NS(=O)(=O)c2ccc3ccccc3c2)c2ncccc2c1,,708 nM (active) and 562 nM (active)
COc1ccccc1N1CC(C(=O)Nc2nnc(SCC(=O)NCC3CCCO3)s2)CC1=O (centres undefined),-2.2,
C=C(C)COc1ccc(-c2ncncc2-c2ccc(OC)cc2)c(O)c1,-13.1,
COc1ccc(N2CCC(N3CCN(C)C(CCO)C3)CC2)cc1 (centres undefined),-1.4,
FC(F)(F)c1nc2ccccc2nc1N/N=C/c1ccc(Cl)cc1,,10 µM (active)
CCOC(=O)c1c(C)[nH]c(=S)c(C#N)c1-c1ccccc1,,17.8 µM (active)
